For 27 molecules, Potency results are on record in PubChem BioAssay AID651965 (National Center for Advancing Translational Sciences (NCATS), 2013).

Out of some 340,000 compounds screened, about 6,400 (1.9%) were called active. About 4% were inconclusive and are not listed. The call rests on the fitted dose curve; in most records, active means well fitted falling curve with a large enough effect; inconclusive means small, poorly fitted or top-dose-only effect; inactive means no such curve, though single readings can be large or run the other way. Shown is part of a subset that was picked to be rich in actives. A call without a number means that no potency is given here.
Potency means the concentration at half of the fitted maximal effect.

ATP-dependent Clp protease proteolytic subunit (Bacillus subtilis (strain 168)), sequence (P80244 whole entry, looked up): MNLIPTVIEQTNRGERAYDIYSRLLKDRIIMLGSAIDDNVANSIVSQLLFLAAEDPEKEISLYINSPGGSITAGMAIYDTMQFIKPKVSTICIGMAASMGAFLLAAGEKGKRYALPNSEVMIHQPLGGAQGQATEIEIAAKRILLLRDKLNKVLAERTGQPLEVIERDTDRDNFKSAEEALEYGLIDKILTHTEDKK

The experiment addresses ATP-dependent Clp protease proteolytic subunit (Bacillus subtilis (strain 168)) (UniProt P80244). The experiment in a line: qHTS Assay for Activators of ClpP. Further: the source files actives as falling curves though it sought activators and does not explain the sign; nearly all actives have a fitted effect of over 65% in size. As to conditions: purified B. subtilis ClpP, FRET peptide cleavage, 20 min; series mostly up to 57.5 µM. In short, it runs like this: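 ClpP 10 microg/mL final, pH 8 Tris/KCl buffer with BSA, glycerol, Tween-20; compound pinned in; FRET-FV substrate; RT 20 min; Ex320/Em430; ΔFRET vs ADEP 5.8 microM, DMSO, no enzyme.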
For orientation: qHTS replaces the single test concentration by a dilution series.
Consider `O=C(Nc1ccccc1C(F)(F)F)c1nc(S(=O)(=O)Cc2ccccc2F)ncc1Cl`, for which the Potency entry was “inactive”. `COc1ccc(C(=O)NNS(=O)(=O)c2ccc(C)cc2)cc1`: the Potency entry is “inactive”. With `COC(=O)[C@@]12C[C@@H](CC(=O)NCCCCc3ccccc3)C(=O)N(CCc3ccc(OC)c(OC)c3)C1=CCC(C)(C)C2`, the Potency entry was “inactive”. As for `Cc1cc(NC(=O)Cn2nc(C(F)(F)F)c3c2CCCC3)no1`, the Potency was 28.2 µM (active). Then `COc1ccc(C(c2nnnn2C2CCCC2)N2CCN(C/C=C/c3ccccc3)CC2)cc1` (configuration not stated), with “inactive”. Consider `CC(C)Cn1c(N)c(C(=O)NCc2cccs2)c2nc3ccccc3nc21`, for which the Potency is 7.08 µM (active). For the molecule `CN(Cc1ccccc1)c1ccc(/C=C/c2ccnc3ccccc23)cc1`, the Potency result was “inactive”.

Turning to `Cc1nc2c(c(C)nn2-c2ccccc2)c(C)c1C`, the Potency entry is “inactive”. For `O=C(CC(CC(=O)c1ccccc1)c1ccco1)c1ccccc1`, the Potency entry is “inactive”.

Regarding `CCN1C(=O)[C@H]2[C@@H](c3ccc(-c4ccc(OC)cc4)cc3)N[C@@](Cc3ccccc3)(C(=O)OC)[C@H]2C1=O`, the Potency entry is “inactive”.

Regarding `COC(=O)c1ccc2nc(-c3cccc(Br)c3)c(Cc3ccc(OC)cc3C)n2c1`, the Potency entry was “inactive”. `CCOC(=O)[C@]12CCCC=C1N(CCC1=CCCCC1)C(=O)[C@H](CC(=O)NCCCCc1ccccc1)C2`: the Potency result is “inactive”. Regarding `CCCN(CCC)CCNC(=O)c1ccc2c(c1)NC(=O)C(CS(=O)(=O)Cc1cccc(Br)c1)N2` (configuration not stated), the Potency is 2.82 µM (active). The result for `COc1ccc(N2c3ccccc3CN(Cc3ccccc3)[C@@H](C)[C@H]2Cc2ccc(-c3ccccc3)cc2)cc1` reads “inactive”. In the case of `O=C(Nc1cccc(NC(=O)N2CCN(c3ccccc3)CC2)c1)N1CCN(c2ccccc2)CC1`, the Potency entry is “inactive”. As to `c1ccc(Cc2c(-c3ccco3)nc3c4ccccc4ccn23)cc1`, the Potency result is “inactive”. Regarding `CCC(C)(C)C1CCC(=NNC(=O)c2ccc(Br)o2)CC1` (configuration not stated), the Potency was 25.1 µM (active). For the molecule `COc1cccc(NC(=S)N(Cc2ccc(C)cc2)Cc2ccccn2)c1`, the Potency was 28.2 µM (active).

As to `CCc1nc2ccc(C(=O)N3CCN(c4cc(Cl)ccc4C)CC3)cc2nc1CC`, the Potency entry is “inactive”. The result for `COc1cccc(-c2cc(NC(C)=O)c3ncc(-c4cccc(C(C)=O)c4)n3c2)c1` reads “inactive”; that for `Cc1cc(=O)oc2cc(NC(=O)C(C)Oc3ccccc3)ccc12` (configuration not stated), 28.2 µM (active). As for `CCOc1ccc(CC(=O)NC2CCN(Cc3ccccc3)CC2)cc1`, the Potency entry is “inactive”. Consider `COc1ccc(NC(=O)C2Cc3c(-c4ccc5c(c4)OCO5)ccnc3O2)cn1` (configuration not stated), for which the Potency result was “inactive”. For the molecule `CCc1nc2ccc(C(=O)N3CCN(c4cccc(Cl)c4)CC3)cc2nc1CC`, the Potency result is “inactive”. Take `CCOC(=O)[C@]12CCC=C1N(Cc1ccco1)C(=O)[C@H](CC(=O)N1CCSCC1)C2`: the Potency entry was “inactive”. As to `CC(=O)Nc1cnc(-c2ccc(O)cc2C)cn1`, the Potency result was “inactive”. On to `OC(c1ccc(Cl)cc1)c1ncc(-c2ccc(Cl)cc2)[nH]1` (configuration not stated), for which the Potency entry was “inactive”.
